PubChem BioAssay (NCI)
About 79,000 compounds went through this panel and 15% of them were active in at least one assay; those are over-represented in the sample as a whole. Activity calls are given as the source filed them. Rule as the data show it: active = growth inhibition above about 70%; inactive = the rest.

What was measured:
[1] = NCI Yeast Anticancer Drug Screen. Data for the rad52 strain (AID 147);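 also: 0% = growth of vehicle-treated control cultures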; details: S. cerevisiae rad52 mutant growth inhibition, hits give high values
Summary of the method: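 Yeast strain carrying a DNA damage repair alteration was exposed to test compounds. Growth inhibition was measured relative to vehicle-treated controls.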

[2] = NCI Yeast Anticancer Drug Screen. Data for the wt1 strain (AID 149);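 also: 0% = growth of vehicle-treated wt1 cultures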; details: S. cerevisiae wt1 strain (SPY 50644) growth inhibition, hits give high values
Summary of the method: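 wt1 strain grown with compound or vehicle; inhibition taken from the growth difference.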

[3] = NCI Yeast Anticancer Drug Screen. Data for the rad50EPP+ strain (AID 151);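 also: 0% = growth of vehicle-treated control cultures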; details: S. cerevisiae rad50 mutant strain, hits give high values
Summary of the method: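 Yeast strain carrying rad50 alteration (rad50EPP+) exposed to compounds; growth inhibition measured relative to vehicle-treated controls.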

[4] = NCI Yeast Anticancer Drug Screen. Data for the mgt1 strain (AID 153); details: S. cerevisiae mgt1 mutant growth inhibition, hits give high values
Summary of the method: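 Yeast mgt1 strain (DNA repair/cell-cycle alteration panel) exposed to compounds; growth inhibition measured relative to vehicle-treated controls.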

[5] = NCI Yeast Anticancer Drug Screen. Data for the rad50 strain (AID 155);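 also: 0% = growth of vehicle-only cultures of the same strain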; details: S. cerevisiae rad50 strain growth inhibition, hits give high values
Summary of the method: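 DNA repair mutant yeast, compound exposure, growth read-out; inhibition is taken relative to vehicle.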

[6] = NCI Yeast Anticancer Drug Screen. Data for the mec2-1 strain (AID 157); details: S. cerevisiae mec2-1 strain, hits give high values
Summary of the method: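 mec2-1 yeast strain, carrying an alteration in DNA damage repair or cell cycle control, was exposed to compounds; growth inhibition was measured relative to vehicle-treated controls.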

[7] = NCI Yeast Anticancer Drug Screen. Data for the rad14 strain (AID 159);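 also: 0% = growth of vehicle-treated control cultures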; details: S. cerevisiae rad14 strain growth inhibition, hits give high values
Summary of the method: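 DNA repair-defective yeast, compound-exposed; % growth inhibition derived by comparison with vehicle-treated controls.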

[8] = NCI Yeast Anticancer Drug Screen. Data for the sgs1 mgt1 strain (AID 161);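 also: 0% = growth of cultures given vehicle only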; details: S. cerevisiae sgs1 mgt1 strain, hits give high values
Summary of the method: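 Percent growth inhibition was derived by comparing compound-exposed mutant yeast with vehicle-exposed cultures. The strain carries alterations in DNA damage repair.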

[9] = NCI Yeast Anticancer Drug Screen. Data for the CLN2oe strain (AID 163);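 also: 0% = growth of vehicle-only control cultures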; details: S. cerevisiae CLN2oe strain, hits give high values
Summary of the method: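 Yeast cells carrying a defined cell-cycle control alteration were exposed to test compounds. Growth inhibition was scored against vehicle-treated control cultures.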

[10] = NCI Yeast Anticancer Drug Screen. Data for the cln2 rad14 strain (AID 165);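 also: 0% = growth equal to vehicle treated cultures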; details: S. cerevisiae cln2 rad14 strain, hits give high values
Summary of the method: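 Yeast carrying cln2 and rad14 alterations (cell cycle control and DNA damage repair) were exposed to compounds. Growth inhibition was measured against vehicle-treated controls.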

[11] = NCI Yeast Anticancer Drug Screen. Data for the bub3 strain (AID 167); details: S. cerevisiae bub3 mutant strain, hits give high values
Summary of the method: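 In this screen, a yeast mutant lacking normal mitotic checkpoint function is challenged with compound. Relative growth versus vehicle gives the inhibition value.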

[12] = NCI Yeast Anticancer Drug Screen. Data for the wt2 strain (AID 169);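 also: 0% = growth of vehicle-treated yeast cultures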; details: S. cerevisiae wt2 strain growth inhibition, hits give high values
Summary of the method: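 Yeast cells were exposed to test compounds, and growth inhibition was measured relative to vehicle-treated controls.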

[13] = NCI Yeast Anticancer Drug Screen. Data for the mlh1 strain (AID 171);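 also: 0% = growth of vehicle-treated control cultures of the same strain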; details: S. cerevisiae mlh1 strain growth inhibition, hits give high values
Summary of the method: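 Yeast carrying a defined genetic alteration in DNA damage repair or cell cycle control were exposed to test compounds. Growth inhibition was measured relative to vehicle-treated controls.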

[14] = NCI Yeast Anticancer Drug Screen. Data for the sgs1 strain (AID 173);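 also: 0% = growth of vehicle-only control cultures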; details: S. cerevisiae sgs1 mutant, hits give high values
Summary of the method: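 Yeast mutant strains carrying defined defects in DNA damage repair or cell cycle control were exposed to test compounds. Growth inhibition was scored against vehicle-treated controls.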

[15] = NCI Yeast Anticancer Drug Screen. Data for the mlh1 rad18 strain (AID 175); details: S. cerevisiae mlh1 rad18 strain growth inhibition, hits give high values
Summary of the method: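 Growth inhibition of the yeast strain was measured after compound exposure and expressed relative to vehicle-treated controls. The strain carries defined defects in DNA damage repair.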

[16] = NCI Yeast Anticancer Drug Screen. Data for the rad18 strain (AID 177); details: S. cerevisiae rad18 mutant growth inhibition, hits give high values
Summary of the method: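 Yeast carrying a defined DNA damage repair alteration were exposed to compounds. Growth inhibition was expressed relative to vehicle-treated controls.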

[17] = at 5.0 µM (retest, dose inferred, filed as 0.5)
[18] = at 50.0 µM (retest, dose inferred, filed as 5.0)

Measured: growth inhibition

CC1CC[C@]2(C(=O)O)CCC3(C)C(=CC(=O)C4[C@@]5(C)CCC(=O)C(C)(C)C5CC[C@]43C)[C@@H]2[C@H]1C (stereo partly drawn)
active: [1]; at 11.0 µM 91% | [1]; at 33.0 µM 98% | [1]; at 100.0 µM 97% | [2]; at 11.0 µM 93% | [2]; at 33.0 µM 98% | [2]; at 100.0 µM 97% | [4]; at 11.0 µM 88% | [4]; at 33.0 µM 97% | [4]; at 100.0 µM 97% | [5]; at 11.0 µM 92% | [5]; at 33.0 µM 98% | [5]; [18] 97% | [5]; at 50.0 µM 90.8% | [5]; at 100.0 µM 97% | [6]; at 11.0 µM 88% | [6]; at 33.0 µM 95% | [6]; [18] 97% | [6]; at 50.0 µM 91.5% | [6]; at 100.0 µM 95% | [7]; at 11.0 µM 77% | [7]; at 33.0 µM 95% | [7]; at 100.0 µM 96% | [8]; [18] 96% | [8]; at 50.0 µM 89.8% | [9]; at 11.0 µM 92% | [9]; at 33.0 µM 97% | [9]; at 100.0 µM 97% | [10]; [18] 98% | [10]; at 50.0 µM 90.7% | [11]; at 11.0 µM 88% | [11]; at 33.0 µM 96% | [11]; [18] 97% | [11]; at 50.0 µM 91.7% | [11]; at 100.0 µM 96% | [12]; at 11.0 µM 88% | [12]; at 33.0 µM 98% | [12]; at 100.0 µM 97% | [13]; at 11.0 µM 83% | [13]; at 33.0 µM 96% | [13]; at 100.0 µM 96% | [14]; at 11.0 µM 91% | [14]; at 33.0 µM 98% | [14]; at 100.0 µM 97% | [15]; [18] 97% | [15]; at 50.0 µM 90.7% | [16]; at 11.0 µM 93% | [16]; at 33.0 µM 97% | [16]; at 100.0 µM 97%
inactive: [1]; at 1.2 µM 29% | [1]; at 3.7 µM 43% | [2]; at 1.2 µM 9% | [2]; at 3.7 µM 20% | [3]; at 1.2 µM 9% | [3]; at 3.7 µM 21% | [3]; at 11.0 µM 28% | [3]; at 33.0 µM 18% | [3]; at 100.0 µM 30% | [4]; at 1.2 µM 4% | [4]; at 3.7 µM 9% | [5]; at 1.2 µM 20% | [5]; at 3.7 µM 46% | [5]; [17] 4% | [6]; at 1.2 µM -2% | [6]; at 3.7 µM 38% | [6]; [17] 26% | [7]; at 1.2 µM -19% | [7]; at 3.7 µM -13% | [8]; [17] 7% | [9]; at 1.2 µM 1% | [9]; at 3.7 µM 37% | [10]; [17] 65% | [11]; at 1.2 µM 12% | [11]; at 3.7 µM 29% | [11]; [17] 58% | [12]; at 1.2 µM 12% | [12]; at 3.7 µM 13% | [13]; at 1.2 µM 14% | [13]; at 3.7 µM 14% | [14]; at 1.2 µM 29% | [14]; at 3.7 µM 30% | [15]; [17] 35% | [16]; at 1.2 µM 15% | [16]; at 3.7 µM 34%

CC(C)CN(CC(C)C)C(=O)c1ccc(Cl)c(Cl)c1
inactive: [1]; at 1.2 µM -4% | [1]; at 3.7 µM 0% | [1]; at 11.0 µM 6% | [2]; at 1.2 µM -3% | [2]; at 3.7 µM -3% | [2]; at 11.0 µM -3% | [2]; at 33.0 µM 63% | [3]; at 1.2 µM -2% | [3]; at 3.7 µM 0% | [3]; at 11.0 µM 2% | [3]; at 33.0 µM 6% | [3]; at 100.0 µM 3% | [4]; at 1.2 µM 2% | [4]; at 3.7 µM 2% | [4]; at 11.0 µM 1% | [4]; at 33.0 µM 21% | [5]; at 1.2 µM -2% | [5]; at 3.7 µM 4% | [5]; [17] -10% | [5]; at 11.0 µM 6% | [6]; at 1.2 µM -1% | [6]; at 3.7 µM 1% | [6]; [17] 6% | [6]; at 11.0 µM 0% | [7]; at 1.2 µM -2% | [7]; at 3.7 µM -1% | [7]; at 11.0 µM 9% | [7]; at 33.0 µM 31% | [8]; [17] -3% | [9]; at 1.2 µM 2% | [9]; at 3.7 µM 9% | [9]; at 11.0 µM 14% | [9]; at 33.0 µM 41% | [10]; [17] -29% | [10]; [18] 50% | [11]; at 1.2 µM 4% | [11]; at 3.7 µM 3% | [11]; [17] -18% | [11]; at 11.0 µM 8% | [11]; at 33.0 µM 25% | [11]; [18] 22% | [12]; at 1.2 µM -3% | [12]; at 3.7 µM -5% | [12]; at 11.0 µM -5% | [13]; at 1.2 µM 0% | [13]; at 3.7 µM 2% | [13]; at 11.0 µM 5% | [13]; at 33.0 µM 39% | [14]; at 1.2 µM 0% | [14]; at 3.7 µM 3% | [14]; at 11.0 µM 5% | [14]; at 33.0 µM 62% | [16]; at 1.2 µM 0% | [16]; at 3.7 µM 4% | [16]; at 11.0 µM 5% | [16]; at 33.0 µM 66%
active: [1]; at 33.0 µM 82% | [1]; at 100.0 µM 98% | [2]; at 100.0 µM 98% | [4]; at 100.0 µM 98% | [5]; at 33.0 µM 85% | [5]; [18] 94% | [5]; at 50.0 µM 94.7% | [5]; at 100.0 µM 99% | [6]; at 33.0 µM 82% | [6]; [18] 76% | [6]; at 50.0 µM 98% | [6]; at 100.0 µM 99% | [7]; at 100.0 µM 99% | [8]; [18] 83% | [8]; at 50.0 µM 95.8% | [9]; at 100.0 µM 99% | [10]; at 50.0 µM 93.2% | [11]; at 50.0 µM 83% | [11]; at 100.0 µM 99% | [12]; at 33.0 µM 74% | [12]; at 100.0 µM 99% | [13]; at 100.0 µM 98% | [14]; at 100.0 µM 99% | [16]; at 100.0 µM 99%
